In all, about 10,000 compounds went through this assay and fewer than 10 were called active. No rule for the calls is given here. Not all results are given here.

A short description of the assay: Vibrio cholerae motility inhibitors, OD read-out (AID 588778). Particulars: stronger effect = higher value.
The mark [1] stands for this setting: measured here: bacterial viability at 10 ug/mL.

One may read the inhibition as the change of the read-out against control, counted positive when it falls. Consider `O=C(CC(NCc1ccccn1)C(=O)O)Nc1ccc(Cl)cc1` (configuration not stated), for which the inhibition runs as follows: (concentration not given here) 4.17% (inactive); under setting [1], -9.2%.
`COCc1cc(CN2CCCCC2)c(O)c2ncccc12`: the inhibition is 34% (inactive) (concentration not given here) and 5.26% under setting [1].
The like results for `COc1cc(C(=O)Nc2nnc(-c3sccc3C)s2)cc(OC)c1OC` were, in that order, -3.78% (inactive) and -6.72%.
For `OCC(CO)(CO)NCC(O)CN1c2ccccc2Sc2ccccc21` (configuration not stated), in that order: 3.65% (inactive) and -1.83%.
Take `c1cncc(Nc2nc(-c3cccs3)cs2)c1`: the inhibition (concentration not given here) is 13.2% (inactive) and the inhibition under setting [1] was -2.87%.
The like results for `COc1ccc(Cl)cc1NC(=S)Nc1cccc(C)n1` were, in that order, -27.1% (inactive) and -16.2%.
The like results for `COc1ccc(C(=O)Nc2ncccc2O)cc1` were, in that order, 10.3% (inactive) and 2.51%.
The like results for `S=C(NCc1ccco1)NNC(=S)Nc1ccc(Cl)cc1` were, in that order, 13.3% (inactive) and 5.16%.
In the case of `CCCC(=O)c1ccc(N2CCN(C(=O)c3ccccc3Br)CC2)c(F)c1`, the inhibition is 1.55% (inactive) (concentration not given here) and 4.06% under setting [1].
Turning to `COC(=O)C1=CN(c2ccc(F)c(F)c2)C=C(C(=O)OC)C1c1cc(OC)ccc1OC`, the inhibition runs as follows: (concentration not given here) -1.54% (inactive); under setting [1], -3.16%.
Regarding `Cc1sc(NCc2cc(Cl)ccc2O)nc1-c1ccc(F)cc1`, the inhibition reads like this: (concentration not given here) 14% (inactive); under setting [1], -2.93%.
For `O=C(Oc1ccc(Cl)cc1Br)c1ccc(F)cc1`, in that order: -4.46% (inactive) and -5.02%.
As to `COc1c(S(=O)(=O)N2CCCN(S(=O)(=O)c3ccc(Cl)c(Cl)c3OC)CC2)ccc(Cl)c1Cl`, the inhibition reads like this: (concentration not given here) 8.96% (inactive); under setting [1], 22.4%.
The like results for `COc1cc(NC(=O)CS)cc(OC)c1` were, in that order, -28.8% (inactive) and -11%.
For `CC(CCc1ccccc1)NC(=O)c1cccnc1` (configuration not stated), in that order: 14.2% (inactive) and -1.57%.
The like results for `CCOc1ccc(-n2nc3ccc(NC(=S)NC(=O)CC)cc3n2)cc1` were, in that order, -22.2% (inactive) and -6.24%.
With `CC1(C)CC(=O)C2=C(C1)NC(Nc1nc3ccccc3s1)=NC21C(=O)Nc2ccccc21` (configuration not stated), the inhibition was 5.23% (inactive) (concentration not given here) and -0.54% under setting [1].
On to `O=C(CCC(=O)Nc1ccccc1Cl)NNC(=S)NCc1ccco1`, for which the inhibition was 7.34% (inactive) (concentration not given here) and 30.6% under setting [1].
The like results for `O=C(CCCOc1ccc(Cl)cc1Cl)N1CCN(Cc2ccc3c(c2)OCO3)CC1` were, in that order, 15.4% (inactive) and 5.35%.
For `CCc1[nH]nc2c1C1(CN3CCC1CC3)C(C#N)=C(N)O2` (configuration not stated), the inhibition (concentration not given here) is -3.07% (inactive) and the inhibition under setting [1] is -0.3%.
For `CCN1C(=O)Cc2cc(S(N)(=O)=O)ccc21`, in that order: 13.3% (inactive) and 0.76%.
Take `O=C(NCCc1ccccc1)c1ccc(CNS(=O)(=O)c2cccc(Cl)c2)cc1`: the inhibition runs as follows: (concentration not given here) -4.41% (inactive); under setting [1], -10.6%.
The like results for `Cc1ccc(NC(NC=O)C(Cl)(Cl)Cl)c(C)c1` (configuration not stated) were, in that order, 1.46% (inactive) and 2.8%.
For `CCc1cc(C(=O)OC)c(NC(=O)c2cc(Br)cs2)s1`, the inhibition is 6.03% (inactive) (concentration not given here) and 1.94% under setting [1].
For `Cc1cccc(C)c1N1CCN(C(=O)N2CCCCC2)CC1`, in that order: 8.63% (inactive) and -4.82%.
As to `COc1ccc(-c2csc3ncnc(SCc4c(C)noc4C)c23)cc1`, the inhibition by setting is: (concentration not given here) 24.7% (inactive); under setting [1], 4.67%.
For `Cc1cc2ccccc2n2c(SCC(=O)c3ccc4c(c3)OCCO4)nnc12`, in that order: 0.44% (inactive) and -5.11%.
For `O=C(c1cccs1)N1C(=O)c2cccc3c(S(=O)(=O)N4CCCC4)ccc1c23`, in that order: 11.6% (inactive) and -0.47%.
For `CCSc1nnc(NC(=O)c2csc3ccccc23)s1`, in that order: -5.35% (inactive) and -4.62%.
Turning to `COc1cc(SC)ccc1C(=O)Nc1cccc(C(F)(F)F)c1`, the inhibition is 0.295% (inactive) (concentration not given here) and -4.94% under setting [1].
On to `CCOC(=O)c1nnc2ccnn2c1N`, for which the inhibition is, setting by setting: (concentration not given here) -20.5% (inactive); under setting [1], -4.37%.
The like results for `Cc1csc(NC(=O)CSc2nc3c(c(C(F)(F)F)c2C#N)CCC3)n1` were, in that order, 4.09% (inactive) and 1.86%.
Take `Cc1c(NC(=O)c2nn3c(C(F)(F)F)c4c(nc3c2Cl)-c2ccccc2CC4)c(=O)n(-c2ccccc2)n1C`: the inhibition (concentration not given here) is -11.3% (inactive) and the inhibition under setting [1] is -0.51%.
For `S=C1NC(C23CC4CC(CC(C4)C2)C3)=CC(c2ccc(Cl)cc2)N1` (configuration not stated), in that order: -6.78% (inactive) and -4.13%.
The like results for `CC(C)CC(C(=O)Oc1ccc2c3c(c(=O)oc2c1)CCC3)N1C(=O)c2ccccc2C1=O` (configuration not stated) were, in that order, 6.55% (inactive) and -2.25%.
Regarding `CCC(=O)OCC12COC3c4ccccc4OC(C)(CC1C)C3C2C` (configuration not stated), the inhibition reads like this: (concentration not given here) -16.5% (inactive); under setting [1], -10.6%.
The like results for `CCOC(=O)c1ccc(NC(=O)COc2ccc3oc(=O)cc(C)c3c2)cc1` were, in that order, -17.2% (inactive) and -0.82%.
The like results for `Cc1ccccc1C(=O)N1CCN(c2nc(N3CCCC3)nc(N3CCCC3)n2)CC1` were, in that order, -0.47% (inactive) and 0.25%.
Consider `O=C(Cc1c(F)cccc1Cl)NCc1ccc2c(c1)OCO2`, for which the inhibition was 40% (inactive) (concentration not given here) and 7.78% under setting [1].
The like results for `O=C(CSc1nnnn1-c1ccccc1)c1cc2ccccc2oc1=O` were, in that order, 3.97% (inactive) and -4.29%.
For `COCCSc1nnc(NC(=O)Cc2c(F)cccc2Cl)s1`, the inhibition reads like this: (concentration not given here) -2.92% (inactive); under setting [1], -1.31%.
For `O=C(NC(=O)c1ccccc1)Nc1ccc(Br)cc1`, in that order: -16.2% (inactive) and -9.72%.
`COc1c(C)cc(Br)cc1C(=O)NC(=S)Nc1nc(C)cc(C)n1`: the inhibition is, setting by setting: (concentration not given here) -16.1% (inactive); under setting [1], -11.8%.
The like results for `CCCCC(=O)Nc1ccc(NC(=O)C(Cl)(Cl)Cl)cc1OC` were, in that order, 3.09% (inactive) and -3.52%.
For `O=C(CCOc1ccccc1)Nc1ccc(Br)cc1`, in that order: -9.09% (inactive) and -6.95%.
As for `O=C(NCc1ccc(-c2nc3ccccc3s2)cc1)c1ccc(Br)o1`, the inhibition runs as follows: (concentration not given here) 1.75% (inactive); under setting [1], 9.78%.
For `Cc1ccc(S(=O)(=O)Nc2cc(Sc3nnnn3-c3ccccc3)c(O)c3ccccc23)cc1`, in that order: 15.9% (inactive) and 1.17%.
For `COC(=O)C1=C(C)NC(C)=C(C(=O)OC)C1c1sccc1C`, in that order: 20.1% (inactive) and -0.13%.
The like results for `CC(=O)CSc1nnc(-c2cccnc2)o1` were, in that order, -0.39% (inactive) and 0.24%.
As to `O=C(O)C(Cc1ccccc1)N1C(=O)/C(=C/c2ccc([N+](=O)[O-])cc2)SC1=S` (configuration not stated), the inhibition reads like this: (concentration not given here) 8.42% (inactive); under setting [1], 1.4%.
For `CCOC(=O)c1c(NC(=O)Nc2ccccc2C)sc2c1CC(C)(C)OC2`, in that order: 9.16% (inactive) and 24.8%.
In the case of `COc1ccc(OC)c(C(=O)CCC(=O)Nc2cccc(C(F)(F)F)c2)c1`, the inhibition is -4.82% (inactive) (concentration not given here) and 3.82% under setting [1].
On to `CCOC(=O)C1(NC(=S)N(CC)CC)Sc2cc(C)ccc2NC1=O` (configuration not stated), for which the inhibition (concentration not given here) is 12.1% (inactive) and the inhibition under setting [1] stood at 13.5%.
With `CCN(CC)c1ccc(CNC(C)C(O)c2ccccc2)cc1` (configuration not stated), the inhibition reads like this: (concentration not given here) 19.9% (inactive); under setting [1], 5.6%.
The like results for `c1ccc2nc3c(nc2c1)CCc1nonc1-3` were, in that order, 0.045% (inactive) and -1.06%.
The like results for `CCOC(=O)c1ccc(CNC(=O)CCC(=O)O)cc1` were, in that order, 2.35% (inactive) and -10.3%.
In the case of `O=C(CCC(=O)Nc1ccccc1Cl)NNC(=O)Nc1ccc(F)cc1F`, the inhibition is -13.9% (inactive) (concentration not given here) and -8.28% under setting [1].
For `O=C(c1c(F)cccc1F)N1CCN(C(c2ccccc2)c2ccccc2)CC1`, in that order: 11.9% (inactive) and -2.62%.
`O=C(NC(=S)NNC(=O)c1cnccn1)c1ccc(F)cc1`: the inhibition (concentration not given here) is 17.5% (inactive) and the inhibition under setting [1] is 4.07%.
For `CCSc1nnc(NC(=O)c2ccc(Br)s2)s1`, in that order: -21.3% (inactive) and -10.2%.
The like results for `O=C(O)CCc1ccc(-c2cccs2)n1-c1cc(Cl)ccc1Cl` were, in that order, 5.81% (inactive) and -0.02%.
The like results for `CCc1ccccc1OCCCCn1c2ccccc2c2ccccc21` were, in that order, -30.3% (inactive) and -15.4%.
As for `COCCSc1ccccc1C(=O)NCc1ccc(S(N)(=O)=O)cc1`, the inhibition is, setting by setting: (concentration not given here) 4.8% (inactive); under setting [1], 5.23%.
Regarding `CCCC(=O)N1CCN(c2ccc(NC(=O)COc3ccc(C)c(C)c3)cc2Cl)CC1`, the inhibition (concentration not given here) was 10.7% (inactive) and the inhibition under setting [1] was found to be 4.97%.
The like results for `O=C(Nc1nnc(C(F)(F)F)s1)C(Sc1ccccc1)c1ccccc1` (configuration not stated) were, in that order, -9.96% (inactive) and -4.95%.
Regarding `O=C(Cc1ccccc1Cl)c1ccc(O)c(O)c1O`, the inhibition by setting is: (concentration not given here) 12.7% (inactive); under setting [1], 2.63%.
The like results for `COc1cc(OC)c(NC(=O)c2csc3ccccc23)cc1Cl` were, in that order, 4.43% (inactive) and 1.11%.
Consider `COC(C(=O)Nc1cc([N+](=O)[O-])ccc1C)c1ccccc1` (configuration not stated), for which the inhibition by setting is: (concentration not given here) 3.61% (inactive); under setting [1], -3.16%.
With `O=C(OCc1ccccc1F)c1ccc([N+](=O)[O-])cc1Cl`, the inhibition was 45.5% (inactive) (concentration not given here) and 18.5% under setting [1].
For `Cn1ncc(C#N)c1NC(=O)C1CC(c2c(F)cccc2Cl)=NO1` (configuration not stated), in that order: 15.8% (inactive) and 10.8%.
For `Cn1nc([N+](=O)[O-])nc1Sc1nnc(-c2cccnc2)o1`, in that order: 44.4% (inactive) and 15.6%.
With `COc1cc2c(NCc3ccccc3)cc(O)c(CC(=O)Nc3ccc(Cl)cc3)c2cc1OC`, the inhibition is 8.57% (inactive) (concentration not given here) and 1.46% under setting [1].
For `Cc1ccc(-c2c(C(=O)NNC(=S)NCC3CCCO3)csc2C)cc1` (configuration not stated), in that order: 17.3% (inactive) and -2.95%.
For `Cc1ccccc1NC(=S)NC1CCCC1`, in that order: -3.76% (inactive) and -1.53%.
The like results for `O=C(CSc1nc2ccccc2s1)NNC(=S)Nc1ccc(F)c(Cl)c1` were, in that order, 47.6% (inactive) and 18.2%.
Consider `Cc1ccc2c(c1)C(=O)C(=O)N2`, for which the inhibition is, setting by setting: (concentration not given here) 26.8% (inactive); under setting [1], 12.9%.
For `Cc1nc(Oc2ccc3c(c2)OCO3)c2cc(-c3ccccc3)sc2n1`, the inhibition is 6.33% (inactive) (concentration not given here) and 0.3% under setting [1].
The like results for `Cc1ccc2cccc(OCc3nnc(-c4ccccc4)o3)c2n1` were, in that order, 14.5% (inactive) and -1.8%.
Regarding `COC(=O)c1ccc2ccn(CC(N)=O)c2c1`, the inhibition by setting is: (concentration not given here) 8.78% (inactive); under setting [1], 7.37%.
The like results for `COc1cccc(/C=C/C2=NN(c3ccc(Cl)c(Cl)c3)C(c3cccc(OC)c3OC)C2)c1OC` (configuration not stated) were, in that order, 26.7% (inactive) and 13.6%.
As for `Cc1ccccc1NC(=O)NC1CCS(=O)(=O)C1` (configuration not stated), the inhibition reads like this: (concentration not given here) -0.46% (inactive); under setting [1], -4.02%.
The like results for `C=CCOc1cccc(CNc2ccc3[nH]c(=O)[nH]c3c2)c1` were, in that order, 33.7% (inactive) and 18.3%.
For `Cc1ccc2nc(-c3cccnc3)cc(C(=O)Nc3ccc4c(C)cc(=O)oc4c3)c2c1`, in that order: -7.04% (inactive) and 9.26%.
The like results for `O=C(O)Cc1ccc(NC(=O)c2cccnc2C(=O)O)cc1` were, in that order, -4.82% (inactive) and -2.46%.
Turning to `Cc1ccc(NC(=O)c2ccccc2NC(=O)Cc2ccc(Cl)cc2)cc1C`, the inhibition reads like this: (concentration not given here) 11.1% (inactive); under setting [1], 19.3%.
On to `O=C1C(c2ccccn2)=C(O)c2ccccc21`, for which the inhibition was 14.8% (inactive) (concentration not given here) and 4.31% under setting [1].

The record behind these values is PubChem BioAssay AID588778 (Southern Research Institute, 2011).
